Test results taken from PubChem BioAssay AID602124 (The Scripps Research Institute Molecular Screening Center, 2011).
Hit rate of the full screen: of about 1,300 compounds, about 630 (48%) were called active. So high a share suggests a set chosen from earlier hits. This is one part of a sample in which actives are shown more often than they occur. Cut-off read from the data, not from the text of the source: active = inhibition above about 6.5%; inactive = the rest.

Molecular target: Tyrosine-protein kinase ABL1 (Homo sapiens) + Ras and Rab interactor 1 (Homo sapiens) (UniProt P00519+Q13671)
Test: disruptors of human Abl and Rin1 association – biochemical, TR-FRET, confirmation (AID 602124)
Conditions: TR-FRET Rin1-Abl binding, purified proteins; at 7.35 µM; stronger effect = higher value

Chain of Tyrosine-protein kinase ABL1 (Homo sapiens) + Ras and Rab interactor 1 (Homo sapiens) (P00519 whole entry, looked up): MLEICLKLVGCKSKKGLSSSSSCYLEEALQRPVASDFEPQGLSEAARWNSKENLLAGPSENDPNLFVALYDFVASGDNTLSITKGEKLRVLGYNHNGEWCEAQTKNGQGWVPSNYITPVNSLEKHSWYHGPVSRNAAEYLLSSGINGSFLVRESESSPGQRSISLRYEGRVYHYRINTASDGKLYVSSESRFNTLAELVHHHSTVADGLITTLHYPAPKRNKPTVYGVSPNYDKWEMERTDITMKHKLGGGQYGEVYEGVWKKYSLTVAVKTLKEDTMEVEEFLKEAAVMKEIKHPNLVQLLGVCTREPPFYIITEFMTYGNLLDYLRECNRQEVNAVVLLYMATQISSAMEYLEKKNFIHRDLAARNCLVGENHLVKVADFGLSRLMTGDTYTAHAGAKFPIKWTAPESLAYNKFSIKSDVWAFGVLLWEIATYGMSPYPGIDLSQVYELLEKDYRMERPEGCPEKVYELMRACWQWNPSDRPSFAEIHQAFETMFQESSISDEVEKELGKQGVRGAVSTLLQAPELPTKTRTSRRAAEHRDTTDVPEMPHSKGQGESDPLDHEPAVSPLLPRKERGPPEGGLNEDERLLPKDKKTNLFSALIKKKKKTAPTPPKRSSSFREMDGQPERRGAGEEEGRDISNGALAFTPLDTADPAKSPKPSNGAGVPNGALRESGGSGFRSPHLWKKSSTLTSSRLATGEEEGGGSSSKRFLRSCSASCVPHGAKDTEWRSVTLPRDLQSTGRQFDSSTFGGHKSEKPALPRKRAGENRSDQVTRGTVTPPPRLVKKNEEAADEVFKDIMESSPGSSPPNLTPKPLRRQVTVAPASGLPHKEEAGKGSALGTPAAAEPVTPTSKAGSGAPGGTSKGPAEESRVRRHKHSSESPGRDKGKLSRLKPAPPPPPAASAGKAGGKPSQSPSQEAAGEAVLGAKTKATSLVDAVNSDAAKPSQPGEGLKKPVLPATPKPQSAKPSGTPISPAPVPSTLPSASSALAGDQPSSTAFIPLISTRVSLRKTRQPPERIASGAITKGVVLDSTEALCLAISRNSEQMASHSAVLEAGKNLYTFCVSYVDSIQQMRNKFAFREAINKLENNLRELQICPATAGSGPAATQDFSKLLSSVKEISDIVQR
Chain of Tyrosine-protein kinase ABL1 (Homo sapiens) + Ras and Rab interactor 1 (Homo sapiens) (Q13671 whole entry, looked up): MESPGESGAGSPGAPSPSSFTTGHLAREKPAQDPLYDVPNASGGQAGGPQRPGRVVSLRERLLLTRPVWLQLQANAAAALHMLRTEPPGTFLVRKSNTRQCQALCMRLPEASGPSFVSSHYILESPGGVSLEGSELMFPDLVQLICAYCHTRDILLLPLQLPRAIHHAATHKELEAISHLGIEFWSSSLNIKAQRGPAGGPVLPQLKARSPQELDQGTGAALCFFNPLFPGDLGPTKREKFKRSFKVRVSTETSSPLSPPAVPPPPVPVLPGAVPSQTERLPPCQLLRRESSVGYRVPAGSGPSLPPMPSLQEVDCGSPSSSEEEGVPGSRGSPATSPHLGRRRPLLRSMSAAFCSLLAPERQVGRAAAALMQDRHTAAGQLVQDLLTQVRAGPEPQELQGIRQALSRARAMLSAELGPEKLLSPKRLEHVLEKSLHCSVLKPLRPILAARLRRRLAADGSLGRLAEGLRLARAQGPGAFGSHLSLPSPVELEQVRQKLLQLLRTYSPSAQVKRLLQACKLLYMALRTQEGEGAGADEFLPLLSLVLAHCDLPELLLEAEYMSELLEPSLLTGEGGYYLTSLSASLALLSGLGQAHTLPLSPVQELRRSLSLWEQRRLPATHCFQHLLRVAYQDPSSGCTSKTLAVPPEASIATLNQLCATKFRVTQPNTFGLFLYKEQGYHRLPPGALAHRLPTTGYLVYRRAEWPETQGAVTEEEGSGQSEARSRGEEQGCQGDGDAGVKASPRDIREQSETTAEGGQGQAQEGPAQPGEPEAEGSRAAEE

Which inhibition does the source give for CSCCC(c1nnnn1C(C)(C)C)N1CCC(n2c(=O)[nH]c3ccccc32)CC1 (stereo unspecified) here?
The inhibition was 16.5% (active).
